According to PubChem BioAssay AID2284323 (EPA ToxCast):
The source made the active and inactive calls. How the source made its calls: active means hit-call score of the fitted dose curve at least 0.9, where 1 is the maximum; inactive means score below 0.9.

System: NCBI gene 447152
Experiment: CCTE_GLTED_xIYD: CCTE's Xenopus Iodotyrosine Deiodinase (xIYD) Inhibition Assay, Great Lakes Toxicology and Ecology Division (GLTED) Lab
Procedure: CCTE_GLTED_xIYD is a cell-free, single-readout assay that uses Xenopus (frog) iodotyrosine deiodinase (xIYD) enzyme from liver microsomes. Assay is based on iodide release measured by the Sandell-Kolthoff method and is run in 96-well plate format with assay plates run in triplicate (n=3) with measurements taken at 3 hours after chemical dosing. Platewise-normalization was used based on positive control (3-Nitro-L-tyrosine, MNT) and negative/solvent controls (DMSO, NaOH).CCTE_GLTED_xIYD is the assay component measured from the CCTE_GLTED_xIYD assay. It measures substrate involved in regulation of catalytic activity using spectrophotometry. The assay measures the deiodination activity of Xenopus (frog) IYD on the substrate monoiodotyrosine (MIT). After 3h incubation of substrate, enzyme, and test chemical, the components are applied to a 96-well Dowex column. Free iodide is not retained by the column and is separated from interfering assay components. The free iodide is measured by the Sandell-Kolthoff reaction in which the rate of reduction of cerium (Ce+4 to Ce+3) by arsenic (As+3 to As+5) is increased by the presence of iodide. This is observed as the loss of yellow color in the reaction and the quantified by the change in absorbance at 420 nm. The change in reaction rate is proportional to the amount of iodide present.Data from the assay component CCTE_GLTED_xIYD was analyzed at the assay endpoint CCTE_GLTED_xIYD in the positive analysis fitting direction relative to DMSO as the negative control and baseline of activity. Using a type of enzyme reporter, loss-of-signal activity can be used to understand iodotyrosine deiodinase activity. To generalize the intended target to other relatable targets, this assay endpoint is annotated to the 'dehalogenase' intended target family, where the subfamily is 'iodotyrosine deiodinase'.
Human transthyretin (TTR) assay, developed at Great Lakes Toxicology and Ecology Division (GLTED) within the EPA's Center for Computational Toxicology and Exposure (CCTE), is designed to test the chemicals' ability to displace T4 from the TTR protein. TTR (0.125uM) is incubated in presence of test chemical for 2 hours during which disrupting chemicals displace ANSA from the TTR protein. Results read fluorescence at 380 excitation and 475 emission.

O=S(=O)(Cl)C(F)(F)C(F)(F)C(F)(F)C(F)(F)C(F)(F)C(F)(F)C(F)(F)C(F)(F)F was tested, and the outcome was “inactive”.
With O=P(O)(O)CCC(F)(F)C(F)(F)C(F)(F)C(F)(F)C(F)(F)C(F)(F)C(F)(F)C(F)(F)F the AC50 was 65.4 µM (active).
For O=C(O)C(F)(F)C(F)(F)C(F)(F)C(F)(F)C(F)(F)C(F)(F)C(F)(F)C(F)(F)C(F)(F)C(F)F, the AC50 was 64.2 µM (active).
O=C(O)CCC(F)(F)C(F)(F)C(F)(F)C(F)(F)C(F)(F)C(F)(F)C(F)(F)F was tested, and the outcome was “inactive”.
O=C(O)C(F)(F)C(F)(F)C(F)(F)C(F)(F)C(F)(F)C(F)(F)C(F)(F)C(F)(F)Cl was tested, and the AC50 was 38.9 µM (active).
For N[C@@H](Cc1ccc(O)c([N+](=O)[O-])c1)C(=O)O, the AC50 was 0.113 µM (active).
With O=C(O)C(F)(F)OC(F)(F)C(F)(F)OC(F)(F)C(F)(F)OC(F)(F)C(F)(F)C(F)(F)C(F)(F)F the AC50 was 93.8 µM (active).
O=S(=O)(O)C(F)(F)C(F)(F)C(F)(F)C(F)(F)C(F)(F)C(F)(F)C(F)(F)F was tested, and the AC50 was 19.8 µM (active).
For O=C(Cl)C(F)(F)C(F)(F)C(F)(F)C(F)(F)C(F)(F)C(F)(F)C(F)(F)C(F)(F)F, the outcome was “inactive”.
